From the supplement of paper PMC13380429

How the values were obtained:
[1] = tested on: Vero E6 infected with SARS-CoV-2; assay: morphology score (similarity to uninfected cells); higher = more like uninfected cells; details: 24 h
[2] = tested on: Vero E6 infected with SARS-CoV-2; assay: SARS-CoV-2 infection rate relative to infected DMSO; higher = more infection, active = 60 or less; details: 24 h
[3] = tested on: Vero E6 infected with SARS-CoV-2; assay: inhibition of SARS-CoV-2 cytopathic effect; higher = more antiviral protection, active = above 15; details: 48 h

| Compound | morphology score [1] | SARS-CoV-2 infection rate [2] | inhibition of SARS-CoV-2 cytopathic effect ([3]; 1 nM) | inhibition of SARS-CoV-2 cytopathic effect ([3]; 8.33 nM) | inhibition of SARS-CoV-2 cytopathic effect ([3]; 100 nM) | inhibition of SARS-CoV-2 cytopathic effect ([3]; 833.33 nM) | inhibition of SARS-CoV-2 cytopathic effect ([3]; 10000 nM) |
| --- | --- | --- | --- | --- | --- | --- | --- |
| Cc1cc(Oc2ccc3nc(COc4ccc(CC5SC(=O)NC5=O)cc4)n(C)c3c2)cc(C)c1N (centres undefined) [efatutazone] (10 µM) | 0.36 | 93.5% (inactive) | – | – | – | – | – |
| Cn1cc(C2=C(c3ccc(Cl)cc3Cl)C(=O)NC2=O)c2ccccc21 (10 µM) | 0.00458 | 102% (inactive) | – | – | – | – | – |
| COc1ncc(-c2ccc3nccc(-c4ccnnc4)c3c2)cc1NS(=O)(=O)c1ccc(F)cc1F (0.833333 µM) | -0.0933 | 110% (inactive) | – | – | – | – | – |
| CN(C)CCC=C1c2ccccc2CCc2ccccc21 [amitriptyline] (10 µM) | 0.0472 | 100% (inactive) | – | – | – | – | – |
| CN(C)Cc1cccc(N=C(c2ccccc2)c2c(O)[nH]c3cc(C(=O)N(C)C)ccc23)c1 (10 µM) | -0.271 | 112% (inactive) | – | – | – | – | – |
| NCC(O)(CS(=O)(=O)O)c1ccc(Cl)cc1 (centres undefined) [2-hydroxysaclofen] (10 µM) | 0.266 | 84.5% (inactive) | – | – | – | – | – |
| O=c1sn(-c2cccc3ccccc23)c(=O)n1Cc1ccccc1 [tideglusib] (10 µM) | 0.109 | 108% (inactive) | – | – | – | – | – |
| Cc1cc(NC(=O)Nc2ccc(F)c(F)c2)n(-c2ccccc2)n1 (10 µM) | 0.105 | 102% (inactive) | – | – | – | – | – |
| Cc1nnc(-c2ccc3occ(-c4ccc([S+](C)[O-])cc4)c3c2)o1 (centres undefined) | – | – | 0.61% (inactive) | 0.11% (inactive) | -1.48% (inactive) | 1.56% (inactive) | 8.77% (inactive) |
| CCC1(CC)C(=O)C=CNC1=O [pyrithyldione] | – | – | 1.54% (inactive) | 0.58% (inactive) | -3.23% (inactive) | -6.45% (inactive) | -4.46% (inactive) |
| O=c1c(O)c(-c2ccc(O)c(O)c2)oc2cc(O)ccc12 [fisetin] (10 µM) | 0.115 | 111% (inactive) | – | – | – | – | – |
| CCCCC(CC)COc1ccc(-c2nc(-c3ccc(OC)cc3)nc(-c3ccc(OCC(CC)CCCC)cc3O)n2)c(O)c1 (centres undefined) [bemotrizinol] | – | – | 1.11% (inactive) | 3.46% (inactive) | 1.8% (inactive) | – | – |
| CN(C)C(=S)SSC(=S)N(C)C [thiram] | – | – | 5.06% (inactive) | 3.58% (inactive) | -8.77% (inactive) | – | – |
| O=[N+]([O-])c1ccc([As](=O)(O)O)cc1 [nitarsone] | – | – | -0.01% (inactive) | 1.59% (inactive) | 0.4% (inactive) | – | – |
| O[C@@H](CN1CCNCC1)Cn1c2ccc(Br)cc2c2cc(Br)ccc21 [BAX-channel-blocker] | – | – | 10.2% (inactive) | 4.29% (inactive) | 2.27% (inactive) | 2.49% (inactive) | -21.9% (inactive) |
| O=c1[nH]c2cc(Cl)ccc2c(O)c1-c1cccc(Oc2ccccc2)c1 | – | – | 1.74% (inactive) | 0.53% (inactive) | 2.73% (inactive) | – | – |
| CC(C)(F)C[C@H](N[C@@H](c1ccc(-c2ccc(S(C)(=O)=O)cc2)cc1)C(F)(F)F)C(=O)NC1(C#N)CC1 [odanacatib] | – | – | -3.88% (inactive) | -4.52% (inactive) | -3.49% (inactive) | -1.8% (inactive) | 0.04% (inactive) |
| CCNCc1cc(C(C)(C)C)c(O)c(C(C)(C)C)c1 | – | – | 1.75% (inactive) | -0.5% (inactive) | 1.78% (inactive) | 0.46% (inactive) | 1.14% (inactive) |
| CCCCC1CCC(c2nc(-c3ccncc3)no2)CC1 (centres undefined) | – | – | 1.12% (inactive) | 0.82% (inactive) | -0.05% (inactive) | 0.32% (inactive) | 2.33% (inactive) |
| CC(C)Nc1nc2cc(Cl)c(Cl)cc2n1[C@H]1O[C@@H](CO)[C@H](O)[C@@H]1O [maribavir] (10 µM) | -0.0681 | 122% (inactive) | – | – | – | – | – |
| COc1ccc2[nH]cc(C3=CCNCC3)c2c1 | – | – | 1.62% (inactive) | -0.77% (inactive) | 0.86% (inactive) | -2.22% (inactive) | -3.05% (inactive) |
| C=CC(=O)Nc1cccc(Nc2nc(Nc3ccc(NC4CN(CCF)C4)cc3OC)ncc2C(F)(F)F)c1 | – | – | 0.89% (inactive) | 1.87% (inactive) | 7.9% (inactive) | -5.81% (inactive) | -24.6% (inactive) |
| Oc1ccc(Cl)cc1 [parachlorophenol] (10 µM) | 0.063 | 98% (inactive) | – | – | – | – | – |
| CN[C@H](C(=O)N[C@H](C(=O)N(C)[C@H](/C=C(\C)C(=O)O)C(C)C)C(C)(C)C)C(C)(C)c1ccccc1 [taltobulin] | – | – | -0.53% (inactive) | -1.55% (inactive) | -0.97% (inactive) | -1.63% (inactive) | -1.03% (inactive) |

| Compound | morphology score [1] | SARS-CoV-2 infection rate [2] | inhibition of SARS-CoV-2 cytopathic effect ([3]; 1 nM) | inhibition of SARS-CoV-2 cytopathic effect ([3]; 8.33 nM) | inhibition of SARS-CoV-2 cytopathic effect ([3]; 100 nM) | inhibition of SARS-CoV-2 cytopathic effect ([3]; 833.33 nM) | inhibition of SARS-CoV-2 cytopathic effect ([3]; 10000 nM) |
| --- | --- | --- | --- | --- | --- | --- | --- |
| CS(=O)(=O)N1CCc2c(-c3cnc(N)nc3)nc(N3CCOCC3)nc21 | – | – | -2.71% (inactive) | 1.07% (inactive) | 1.27% (inactive) | -3.9% (inactive) | -8.89% (inactive) |
| Cc1[nH]c2ccc(F)cc2c1-c1nc2c3cccnc3c3ncccc3c2[nH]1 | – | – | 0.2% (inactive) | 1.01% (inactive) | 0.29% (inactive) | -0.86% (inactive) | 2.7% (inactive) |
| Cc1cc(O)c(C(C)C)cc1Cl [chlorothymol] | – | – | 0.21% (inactive) | 0.56% (inactive) | 2.72% (inactive) | 0.49% (inactive) | -5.16% (inactive) |
| C[C@]12CCC(=O)C=C1CC[C@@H]1[C@@H]2[C@@H](O)C[C@@]2(C)[C@H]1CC[C@]2(O)C(=O)COC(=O)CCC(=O)O [hydrocortisone-hemisuccinate] | – | – | -3.36% (inactive) | -5.52% (inactive) | -5.26% (inactive) | -3.7% (inactive) | -4.67% (inactive) |
| CC(=O)[O][Hg][c]1ccccc1 [phenylmercuric-acetate] | – | – | -1.11% (inactive) | -1.71% (inactive) | -0.22% (inactive) | – | – |
| CCN(CC)CCNC(=O)c1cc(Br)c(N)cc1OC [bromopride] | – | – | -3.41% (inactive) | -1.83% (inactive) | -0.25% (inactive) | -3.5% (inactive) | -1.74% (inactive) |
| COC(=O)C1=CCCN(C)C1 [arecoline] (10 µM) | 0.184 | 100% (inactive) | – | – | – | – | – |
| Fc1ccc(C(OCCN2CCN(C/C=C/c3ccccc3)CC2)c2ccc(F)cc2)cc1 | – | – | 1.02% (inactive) | 1.01% (inactive) | 3.35% (inactive) | 1.4% (inactive) | 0.32% (inactive) |
| C[CH2][Hg][S]c1ccccc1C(=O)[O-].[Na+] [thiomersal] | – | – | 0.94% (inactive) | 0.96% (inactive) | 1.12% (inactive) | – | – |
| CC(=O)Nc1cc([As](=O)(O)O)ccc1O [acetarsol] | – | – | 0.15% (inactive) | 0.13% (inactive) | 1.84% (inactive) | – | – |
| NCCC[C@H](N)CC(=O)N[C@H]1CNC(=O)[C@H]([C@H]2C[C@H](O)NC(N)=N2)NC(=O)/C(=C/NC(N)=O)NC(=O)[C@H](CO)NC(=O)[C@H](CO)NC1=O [viomycin] | – | – | 2.35% (inactive) | 1% (inactive) | -1.8% (inactive) | – | – |
| CCOC(=O)c1ccc(OCCC2CCN(c3ccc(C)nn3)CC2)cc1 [pirodavir] (10 µM) | 0.0282 | 104% (inactive) | – | – | – | – | – |
| C#C[C@]1(O)CC[C@H]2[C@@H]3CCc4cc(O)ccc4[C@H]3CC[C@@]21C | – | – | 0.97% (inactive) | 0.51% (inactive) | 6.67% (inactive) | 3.6% (inactive) | 7.74% (inactive) |
| CCOP(=S)(OCC)Oc1ccc2c(C)c(Cl)c(=O)oc2c1 [coumophos] | – | – | -3.33% (inactive) | 0.82% (inactive) | 0.18% (inactive) | -2.21% (inactive) | -0.05% (inactive) |
| Cc1c(C)c2c(c(C)c1O)CCC(C)(C)O2 | – | – | 0.77% (inactive) | -0.34% (inactive) | 2.33% (inactive) | 4.37% (inactive) | -5.56% (inactive) |
| CCC(=O)NC[C@H](Cc1ccc(OCCc2nc(-c3ccccc3)oc2C)cc1)N/C(C)=C\C(=O)c1ccc(C(F)(F)F)cc1 | – | – | -1.03% (inactive) | 0.69% (inactive) | 0.66% (inactive) | 1.86% (inactive) | 5.34% (inactive) |
| CC[C@H](C(=O)N1CCCC[C@H]1C(=O)O[C@H](CCc1ccc(OC)c(OC)c1)c1cccc(OCC(=O)NCCNC(=O)COc2cccc([C@@H](CCc3ccc(OC)c(OC)c3)OC(=O)[C@@H]3CCCCN3C(=O)[C@@H](CC)c3cc(OC)c(OC)c(OC)c3)c2)c1)c1cc(OC)c(OC)c(OC)c1 | – | – | -3.12% (inactive) | -1.9% (inactive) | -0.97% (inactive) | – | – |
| Cl[C@H]1[C@H](Cl)[C@@H](Cl)[C@@H](Cl)[C@H](Cl)[C@H]1Cl [lindane] | – | – | -2.48% (inactive) | -1.41% (inactive) | -0.79% (inactive) | – | – |
| Cn1c(COc2ccc(CC3SC(=O)NC3=O)cc2)nc2ccccc2c1=O (centres undefined) [balaglitazone] (10 µM) | -0.114 | 111% (inactive) | – | – | – | – | – |
| CC(=O)Nc1ccc(S(=O)(=O)Nc2ccc([N+](=O)[O-])cc2)cc1 [sulfanitran] | – | – | -1.18% (inactive) | -2.16% (inactive) | 0.76% (inactive) | 0.27% (inactive) | -4.49% (inactive) |
| O=[N+]([O-])c1cc([As](=O)(O)O)ccc1O [roxarsone] | – | – | -3.44% (inactive) | -2.76% (inactive) | -4.83% (inactive) | – | – |
| O=C([O-])c1ccccc1-c1c2cc(Br)c(=O)cc-2oc2[c]([Hg+])c([O-])c(Br)cc12.[Na+].[Na+].[OH-] [merbromin] | – | – | -11.2% (inactive) | -13.3% (inactive) | -11.5% (inactive) | – | – |
| CCN(CCCCOC(=O)c1ccc(OC)c(OC)c1)C(C)Cc1ccc(OC)cc1 (centres undefined) [mebeverine] | – | – | 1.37% (inactive) | -1.75% (inactive) | -0.83% (inactive) | -1.35% (inactive) | -3.11% (inactive) |
